Results as given in PubChem BioAssay (NCI).
The panel holds about 83,000 compounds, 20% with a hit somewhere; the sample as a whole holds those more often.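 Cell lines were cultured in 96-well plates, exposed to a single compound concentration, and assessed for percent growth 48 hours later.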 Unmarked numbers belong to inactive results. Active and inactive are the calls of the source. How the source made its calls: active means growth percent below 10; inactive means the rest.

Columns and labels:
Assay in all cases: NCI-60 one-dose screen, 48 h (100 = growth as untreated, 0 = no growth, -100 = all killed)
Settings in all cases: 10 µM unless noted
[1] = test system: T-47D breast
[2] = test system: BT-549 breast
[3] = test system: MDA-MB-435 melanoma
[4] = test system: SW-620 colon
[5] = test system: MCF7 breast
[6] = test system: HCT-116 colon
[7] = test system: HCC-2998 colon
[8] = test system: KM12 colon

| Compound | growth [1] | growth [2] | growth [3] | growth [4] | growth [5] | growth [6] | growth [7] | growth [8] |
| --- | --- | --- | --- | --- | --- | --- | --- | --- |
| CCOC(=O)C1=C(c2ccccc2)N=C2N(c3ccccc3)N=C(C(C)=O)N2C1c1ccc(Br)cc1 (stereo unspecified) | 79.8% | 98.3% | 101% | 97% | 89.2% | 84.7% | 103% | 94.9% |
| COc1ccc(NC(=O)c2ccc(Cl)cc2Cl)cc1 | 94.5% | 101% | 88.3% | 95% | 93.8% | 99.4% | 105% | 99.1% |
| COC(=O)c1cc(-c2cc(OC)c(OC)c(OC)c2)[nH]c1N/N=C/c1c(Cl)cccc1Cl | 9.55% (active) | 128% | -2.15% (active) | 44.9% | 7.14% (active) | 5.15% (active) | -62% (active) | 15% |
| CCOC(=O)/C=C1\S/C(=N\Nc2cc(=O)[nH]c3ccc(OC)cc23)N(c2ccccc2)C1=O | 73.6% | 99.6% | 97% | 95.3% | 69.4% | 93.9% | 115% | 91.8% |
| C=C1C(=O)O[C@H]2[C@H]1CC/C(CNC(=O)/C=C/c1cc(OC)c(OC)c(OC)c1)=C\CC[C@@]1(C)O[C@@H]21 | -65% (active) | -17.8% (active) | -60.3% (active) | -21.6% (active) | -8.09% (active) | -65.6% (active) | -79% (active) | 38.8% |
| Nc1ncc(-c2ccc3ncnc(N4CCc5cc(F)c(Cl)cc54)c3c2)cn1 | 8.79% (active) | 33.7% | 55.8% | 66.4% | 24.3% | 46.9% | 61.5% | 58% |
| N=C(N)c1ccc(-c2ccc(-c3ccccc3)s2)nc1 | 79.5% | 98.7% | 85.8% | 57.4% | 41.3% | 46.9% | 58.9% | 39.4% |
| C(=N\Nc1nnc2n1N=C(c1ccccc1)CS2)/c1ccc(OCc2ccccc2)cc1 | 84.5% | 103% | 99.8% | 113% | 82.9% | 100% | 120% | 102% |
| CN(C)C(=O)OCc1ccc2c(Cl)cc(Cl)c(O)c2n1 | 37.8% | 60.3% | 31.2% | 25.7% | 32.4% | 31.6% | 61.8% | 35.4% |
| CC(C)n1nc(-c2ccc3oc(N)nc3c2)c2c(N)ncnc21 | -36% (active) | -23.9% (active) | -13.5% (active) | 6.36% (active) | -4.22% (active) | 7.89% (active) | 9.05% (active) | -0.425% (active) |
| c1ccc2c(-c3cnn4cc(-c5ccc(N6CCNCC6)cc5)cnc34)ccnc2c1 | -45.9% (active) | -80.9% (active) | -99.4% (active) | -52.3% (active) | -64.1% (active) | -98.4% (active) | -63.8% (active) | -72.7% (active) |
| Cn1nc(-c2ccc(Cl)cc2)nc2c(=O)n(C)c(=O)nc1-2 | -43.2% (active) | -46.5% (active) | -45.8% (active) | -33.2% (active) | -62.5% (active) | -37.7% (active) | -70.2% (active) | -15.3% (active) |
| Cc1cccc(CN(Nc2ccccc2)c2ccccc2)n1 | 87.2% | 111% | 103% | 107% | 93.3% | 95.5% | 112% | 110% |
| C=C(c1ccc(C(=O)O)c(F)c1)c1cc2c(cc1C)C(C)(C)C=CC2(C)C | 58.9% | 87.4% | 95.3% | 110% | 52.5% | 85.4% | 112% | 66.6% |
| CCNCCNc1c(C)c(-c2ccc(C(F)(F)F)cc2)c(C#N)c2nc3ccccc3n12 | 82.6% | 75.5% | 65.2% | 93.6% | 76.2% | 93.4% | 99.4% | 97% |
| COC(=O)c1nc(-c2ccccc2)oc1S(=O)(=O)NCC(c1ccc(Cl)cc1)N1CCCCC1 (stereo unspecified) | 52.1% | 55.8% | 72.1% | 36.2% | 34.7% | 78% | 117% | 80.6% |

| Compound | growth [1] | growth [2] | growth [3] | growth [4] | growth [5] | growth [6] | growth [7] | growth [8] |
| --- | --- | --- | --- | --- | --- | --- | --- | --- |
| CN(C)C(=S)NN=C(c1ccccn1)c1ccccn1 | 29.6% | 17% | 41.4% | 17.7% | 17.3% | 20.5% | 40% | 16.7% |
| Nc1ncc(-c2ccc3ncnc(N4CCc5ccc(Cl)cc54)c3c2)cn1 | -7.59% (active) | -25% (active) | 7.35% (active) | 0.122% (active) | 10.6% | -30.6% (active) | 5.87% (active) | 6.87% (active) |
| Cc1nc2ccccc2c(/C=C/c2ccc(Cl)cc2)c1C(=O)/C=C/c1ccccc1 | 9.61% (active) | 26.7% | -53.2% (active) | 1.45% (active) | 11.2% | -53.4% (active) | -12% (active) | 10.7% |
| CC1=C(C(=O)c2ccccc2)C(c2ccc3c(c2)OCO3)NC(=S)N1 (stereo unspecified) | 67.9% | 50.6% | -49.5% (active) | 24.2% | 22% | 20.1% | 62.2% | 20% |
| CCOC(=O)C#Cc1c(CC(=O)OCC)nnn1[C@H]1O[C@@H](CO)[C@@H]2OC(C)(C)O[C@@H]21 | 38.2% | 87.3% | 87.2% | -19% (active) | 11.5% | 65.2% | 107% | 103% |
| COc1ccc(N2C(=O)/C(=C/C(Cl)=C/c3ccc([N+](=O)[O-])cc3)SC2=S)cc1 | -14.9% (active) | -4.68% (active) | -14.4% (active) | -13.7% (active) | 10.4% | -60.4% (active) | -20.2% (active) | -61.5% (active) |
| O=C(O)COc1ccc(F)cc1 | 104% | 119% | 108% | 112% | 95.8% | 103% | 103% | 103% |
| Cc1ccc(OCCOCCOCCOCCOc2ccc(C)n(O)c2=S)c(=S)n1O | 8.09% (active) | 14.1% | 29.4% | 25.7% | 10.1% | 14.3% | 5.72% (active) | 18.6% |
| COc1ccc(-c2cn(Cc3ccc4c(Br)cc(Br)c(O)c4n3)nn2)cc1 | 65.1% | 111% | 89% | 75.4% | 67.4% | 77.8% | 101% | 99.4% |
| Cc1c(CC(=O)Nc2ccccc2)nnn1-c1ccccc1 | 101% | 112% | 115% | 110% | 99.6% | 106% | 102% | 108% |
| O=C1/C(=C/c2ccccc2)COc2ccc(O)cc21 | 80.7% | 81.2% | 68.4% | 53.1% | 23.7% | 51.9% | 101% | 41.4% |
| CN1CCN(Cn2nc(-c3cc(Cl)cc(Cl)c3Cl)oc2=S)CC1 | 98.9% | 94.9% | 88.9% | 100% | 97.5% | 97.5% | 105% | 94.2% |
| C=C1C(=O)O[C@H]2[C@H]1CC/C(COC(=O)NCc1ccc(Cn3c(=O)sn(CCCC)c3=O)cc1)=C\CC[C@@]1(C)O[C@@H]21 | 26.2% | 53.3% | 40.8% | -47% (active) | 7.24% (active) | 3.34% (active) | 97.7% | 101% |
| CCOC(=O)c1c(C)nc2c(c1N)C(=O)C(=O)N2CCc1ccc(OC)c(OC)c1 | 44.6% | 64.4% | 41.4% | 47.8% | 20.3% | 38.7% | 93.7% | 58.3% |
| CN(C)CCCN(CCC1CCCCC1)CCC1CCCCC1 | -37.6% (active) | 86% | -33.2% (active) | 40.6% | -24.1% (active) | 29% | -88.1% (active) | 12% |
| NC(=N\N=C/c1ccc(Cl)cc1Cl)/C(N)=N\N=C/c1ccc(Cl)cc1Cl | 10.8% | 111% | 82.6% | 63.4% | 87% | 21.9% | 88.8% | 84% |
